KCNQ2 block = KCNQ2 (rat) channel inhibition; O88943; B-score at 10 µM; 1.1% of 310,000 active; CHO-K1 KCNQ2, FluxOR thallium flux, 20 min; stronger effect = lower value; AID 2156;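 active = fluorescence ratio B-score at most minus 3 library SDs, with starting brightness B-score within 2 library SDs, cut at about -5.5 in these data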
KCNQ2 pot = KCNQ2 (rat) channel potentiation. CHO-K1 KCNQ2, FluxOR thallium flux fluorescence; stronger effect = higher value. B-score at 10 µM. 0.54% of 310,000 active. AID 2239;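 active = fluorescence ratio B-score at least 3 SD of library B-scores, with initial fluorescence B-score within 3 of them, cut at about 5.3 in these data; same plate scores as AID 2156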;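 also: B-score of peak minus minimum over baseline fluorescence ratio after K+ and Tl+ stimulus; positive B-score means potentiation of KCNQ2 with more thallium influx and brighter signal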
KCNQ2 block conf = rat KCNQ2 channel inhibition, confirmatory screen | activity change, negative = inhibition, % at 10 µM | KCNQ2-expressing cells, thallium flux; stronger effect = lower value | 57% of 1,000 active | shares compounds with KCNQ2 block;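 also: 0% = vehicle wells and values are ratio percent relative to vehicle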
KCNQ1 spec = human KCNQ1 activity in KCNQ2 inhibitor specificity screen. shares compounds with KCNQ2 block. KCNQ1-expressing cells, FluxOR thallium flux fluorescence; stronger effect = lower value. activity change, negative = inhibition, % at 10 µM. 15% of 1,000 active. AID 493026;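 active = activity change at least 3 SD of negative controls below their mean in both duplicate wells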;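 also: CHO cells stably transfected with KCNQ1 and depolarized by potassium stimulus; peak minus minimum fluorescence over baseline after thallium addition; 0% = vehicle negative control and -100% = blank without thallium stimulus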
Target sequence (P51787 whole entry, looked up): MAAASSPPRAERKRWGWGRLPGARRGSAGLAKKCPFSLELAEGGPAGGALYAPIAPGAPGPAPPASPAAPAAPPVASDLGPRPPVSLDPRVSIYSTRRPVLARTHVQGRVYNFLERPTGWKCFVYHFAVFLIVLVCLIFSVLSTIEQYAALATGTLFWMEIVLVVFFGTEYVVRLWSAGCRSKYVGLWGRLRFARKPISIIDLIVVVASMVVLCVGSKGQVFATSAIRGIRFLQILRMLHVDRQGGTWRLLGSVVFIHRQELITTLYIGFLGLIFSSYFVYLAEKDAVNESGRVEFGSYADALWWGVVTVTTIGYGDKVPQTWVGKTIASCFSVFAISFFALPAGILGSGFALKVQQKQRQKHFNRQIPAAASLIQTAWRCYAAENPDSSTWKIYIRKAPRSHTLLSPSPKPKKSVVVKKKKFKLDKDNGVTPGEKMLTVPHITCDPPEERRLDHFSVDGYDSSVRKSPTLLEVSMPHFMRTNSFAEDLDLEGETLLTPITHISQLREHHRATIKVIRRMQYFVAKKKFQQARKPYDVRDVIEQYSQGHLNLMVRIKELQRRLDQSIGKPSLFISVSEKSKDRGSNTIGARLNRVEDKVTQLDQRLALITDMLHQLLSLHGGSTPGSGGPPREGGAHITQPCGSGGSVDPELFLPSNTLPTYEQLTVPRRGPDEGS
CHO Tl ctr = KCNQ2 inhibitor counter-screen hit in parental CHO cells. shares compounds with KCNQ2 block. thallium flux counter-screen; stronger effect = lower value. activity change, % at 10 µM. 14% of 1,000 active;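 also: 0% = vehicle negative controls with stimulus buffer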
KCNQ2 patch conf = blocks rat KCNQ2 current in automated patch clamp | 49% of 550 active | shares compounds with KCNQ2 block | calls only at 10 µM | KCNQ2-expressing cells
An asterisk follows results filed as active; i = inactive; / = not tested or not shown; + = active, no number. In the library only some 1.6% were active in any assay of this set; here they are far more common. Unless noted, no rule for the calls is given here.

SMILES	KCNQ2 block	KCNQ2 pot	KCNQ2 block conf	KCNQ1 spec	CHO Tl ctr	others
CCOC(=O)N1CCN(C(=O)CN(c2cccc(OC)c2)S(C)(=O)=O)CC1	i	/	/	/	/
CSc1nc(Cc2ccccc2)nc2ccccc12	i	/	/	/	/
C=CCOc1ccc(CN(C)CC(O)COc2ccc(CCC(C)=O)cc2)cc1 (stereo not given)	i	1.1	/	/	/
O=C(NCCCNC(=O)c1ccco1)c1ccc(Cl)cc1	i	/	/	/	/
O=C(Nc1ccccc1)N(c1ccccc1)C1C=CS(=O)(=O)C1 (stereo not given)	i	/	/	/	/
CS(=O)(=O)/C(C#N)=C\c1cnc(S(=O)(=O)c2ccccc2)s1	i	/	/	/	/
C=CCn1c(NCc2cc(C)ccc2O)nc2ccccc21	-7.1*	-7.1	-16%*	i	i	KCNQ2 patch conf=+
CCCCn1cnc2c(c(-c3ccccc3)c(-c3ccccc3)n2Cc2ccco2)c1=N	-7.6*	-7.6	-27%*	i	i	KCNQ2 patch conf=i
CN(c1ccccc1)S(=O)(=O)c1cccc(NC(=O)c2ccc3ncsc3c2)c1	-7.4*	-7.4	i	i	i
CC(C)(C)c1cc(C(c2cccnc2)N2CCN(CCO)CC2)cc(C(C)(C)C)c1O (stereo not given)	-9.2*	-9.2	-26%*	i	i	KCNQ2 patch conf=i
COc1ccc(Cl)cc1NC(=O)CN(C)C1CCCCC1	i	/	/	/	/
Cc1ccc(S(=O)(=O)NCC(=O)N(CC(=O)NCc2ccco2)Cc2ccc(F)cc2)cc1	i	/	/	/	/
CCN1CCc2c(OCc3ccc(C)cc3)cccc2C1=O	i	/	/	/	/
C(=N\Nc1nc(N2CCCCC2)nc(N2CCCCC2)n1)/c1c[nH]c2ccccc12	-9.3*	-9.3	-36%*	i	i	KCNQ2 patch conf=+
COC(=O)[C@@H](NC(=O)NC1CCCc2ccccc21)C(C)C (stereo not given in full)	-7.2*	-7.2	i	i	i
C=C(C)CN1CCN(S(=O)(=O)c2ccc(C)c(N(C)S(=O)(=O)c3ccc(C)cc3)c2C)CC1	-8.5*	-8.5	-32%*	-32%*	-25%*	KCNQ2 patch conf=i
CCC(=O)OCc1c(C(F)(F)F)nn(C)c1Sc1ccc(Cl)cc1	i	/	/	/	/
C=C[C@@]1(C)CC(=O)[C@]2(O)[C@@]3(C)[C@@H](O)CCC(C)(C)[C@@H]3[C@H](OC(C)=O)[C@H](O)[C@@]2(C)O1	i	5.1	/	/	/
COc1cccc2cc(C(=O)CS(=O)(=O)c3ccc(Cl)cc3)c(=O)oc12	i	/	/	/	/
Cn1c(CSc2ccccc2)c(C#N)c2ccccc21	i	0.32	/	/	/
CN1CCN(CCCN2c3ccccc3Sc3ccc(C(F)(F)F)cc32)CC1	-8.1*	-8.1	-34%*	i	i	KCNQ2 patch conf=i
CC(C)c1nnc(NC(=O)CC23CC4CC(CC(C4)C2)C3)s1	i	/	/	/	/
Cc1noc(C)c1COc1ccc(C(=O)N2CCN(c3ccccn3)CC2)cc1	i	0.61	/	/	/
c1ccc(C(NCCNC(c2ccccc2)c2ccccc2)c2ccccc2)cc1	-7.2*	-7.2	-28%*	i	i	KCNQ2 patch conf=i
CC1CCN(S(=O)(=O)c2ccc(NC(=O)C3CCN(C(=O)c4ccco4)CC3)cc2)CC1	i	0.14	/	/	/
SMILES	KCNQ2 block	KCNQ2 pot	KCNQ2 block conf	KCNQ1 spec	CHO Tl ctr	others
C=CCc1cc(Cl)ccc1OCCCNC(C)C	i	0.39	/	/	/
CC1CCCCN1C(=O)CN1CCC(c2nc3ccc(Cl)cc3[nH]2)CC1 (stereo not given)	i	/	/	/	/
CC(Oc1ccc(Cl)cc1Cl)C(=O)N/N=C1\CCCc2ccccc21 (stereo not given)	-6.7*	-6.7	-32%*	i	i	KCNQ2 patch conf=+
Cc1ccc(C23CC4CC(CC(C(N)=O)(C4)C2)C3)cc1	i	2	/	/	/
CC(C)=NOCC(=O)Nn1c(COc2ccccc2)nc2ccccc2c1=O	i	1.8	/	/	/
N/C(=N\c1nc2ccccc2o1)NC(=O)c1ccccc1Br	i	/	/	/	/
CCN(CC)C(=O)CSc1nc2ccccc2c(=O)n1CC1CCCCC1	-6.6*	-6.6	-45%*	-38%*	-30%*	KCNQ2 patch conf=+
O=C(O)c1cnn(-c2nc(-c3ccc(Br)cc3)cs2)c1C(F)(F)F	i	3.9	/	/	/
COc1ccccc1-c1cc(C(F)(F)F)n2ncc(C(=O)N3CCc4ccccc4C3)c2n1	-7.6*	-7.6	i	i	i
COc1ccc2[nH]cc(CCNC(=O)c3ccc4ccccc4n3)c2c1	i	0.41	/	/	/
Fc1cccc2sc(N3CCCC3)nc12	i	0.45	/	/	/
Cc1cc(-c2ccc(C(C)C)c(S(=O)(=O)N3CCC(C)CC3)c2)on1	-8.4*	-8.4	-16%*	i	i	KCNQ2 patch conf=i
COc1ccc(-c2cc(C(F)(F)F)n3ncc(C(=O)N4CCc5ccccc5C4)c3n2)cc1	-6.8*	-6.8	i	i	i
COC(=O)c1[nH]c2cc(OC)c(OC)cc2c1/C=N/Nc1ccccc1	i	1.3	/	/	/
COc1ccc(C(=O)N2CCN(S(=O)(=O)c3ccc(F)cc3)CC2)cc1OC	i	/	/	/	/
COc1ccccc1N1CCN(/N=C/c2ccc([N+](=O)[O-])cc2)CC1	i	/	/	/	/
CN(C(=O)CSc1nnc(COc2ccccc2F)n1N)C1CCS(=O)(=O)C1 (stereo not given)	i	0.07	/	/	/
CCCCCOC(=O)CC(C(=O)OCCCCC)N1CCCCC1 (stereo not given)	-9.2*	-9.2	-34%*	-32%*	-30%*	KCNQ2 patch conf=i
CC(=O)Nc1ccc(NC(=O)C(C)c2cccc(C(=O)c3ccccc3)c2)cc1 (stereo not given)	i	0.37	/	/	/
O=C(Cc1sc(Nc2ccccc2)nc1-c1ccccc1)NCc1ccccc1	-7.1*	-7.1	i	i	i
Cc1ccnc(NCc2ccccc2O)c1	i	1.2	/	/	/
Cc1cccc(NC(=O)c2ccc(COc3cccc4ccccc34)o2)n1	-8.8*	-8.8	-38%*	-34%*	-28%*	KCNQ2 patch conf=i
CCn1cnc2c1c(=O)n(Cc1csc(-c3ccccc3)n1)c(=O)n2Cc1ccccc1	-9.4*	-9.4	-16%*	i	i	KCNQ2 patch conf=i
N=c1n(Cc2ccccc2)c2ccccc2n1CC(O)c1ccco1 (stereo not given)	i	0.66	/	/	/
CCOC(=O)C1CC(C)=C(C)CC1C(=O)O (stereo not given)	i	0.59	/	/	/
SMILES	KCNQ2 block	KCNQ2 pot	KCNQ2 block conf	KCNQ1 spec	CHO Tl ctr	others
CCC(C(=O)OC)n1cnc2c(nnn2-c2ccc(C)cc2)c1=O (stereo not given)	i	1.2	/	/	/
CCOC(=O)C1=C(N)OC2=C(C(=O)CC(C)(C)C2)C1c1ccoc1 (stereo not given)	i	0.89	/	/	/
COc1ccccc1OCC(=O)Nc1cccc(N(C)S(C)(=O)=O)c1	i	/	/	/	/
CSC(SC)=C(C#N)C(=O)c1ccccc1	-7.9*	-7.9	i	i	i
CCn1c(O)c(N=Nc2ccc(Cl)c(C(=O)O)c2)c2ccccc21	i	2.8	/	/	/
CCOc1ccc(OCC)c(NC(=O)Cn2c(C)nc3ccccc3c2=O)c1	i	0.62	/	/	/
Cc1cccc(NC(=O)C2(c3ccccc3)CC2(Cl)Cl)c1 (stereo not given)	i	/	/	/	/
C=CCn1c(SCC(N)=O)nc2sc3c(c2c1=O)CCC3	-9.3*	-9.3	i	i	i
COc1ccc(C2CC(c3ccccc3)=NN2C(=O)c2ccc(F)cc2)cc1 (stereo not given)	i	0.66	/	/	/
